# Experimental data: PubChem BioAssay (Tox21)
# Values without a mark were called inactive. Results filed as inconclusive are left out. Where a call stands in place of a potency, no number is given. The source made the active and inactive calls. Unless noted, calls follow the shape of the dose curve; as a rule, active = well fitted curve in the direction sought with a large enough effect in the repeat runs; inconclusive = weak or mixed curves; inactive = no such curve, though single readings can be large; an effect the other way counts as inactive or inconclusive.
# Assays:
# [1] = qHTS assay to identify small molecule agonists of the hypoxia (HIF-1) signaling pathway - cell viability counter screen (AID 1224844; calls by dose curve; also: nearly all actives have a fitted effect of over 50% in size; also: potency is read from the fitted curve at half-maximal effect)
# Outline: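 Viability counter screen: HRE-bla ME-180 cells plated 5 hrs before compound addition, treated 17 hrs at 37C and 5% CO2, then CellTiter-Glo added after the FRET reporter read; luminescence after 30 min.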
# [2] = qHTS assay to identify small molecule agonists of the hypoxia (HIF-1) signaling pathway (AID 1224846; active = well fitted activation curve with a large enough effect in the signal ratio in the repeat runs, not every such curve was filed as active; the % refers to the signal ratio)
# Outline: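 Agonist mode reporter screen. ME-180 cells stably expressing bla under HRE control received test compounds in DMSO for 17 hrs (37C, 5% CO2), and beta-lactamase activity was then detected with the CCF4-AM FRET substrate.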
# [3] = qHTS RealTime-Glo MT Cell Viability Assay in HepG2 cells - 24 hour (AID 1224867); also: nearly all actives have a fitted effect of over 50% in size
# Outline: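 Cells + NanoLuc/prosubstrate dispensed (600 cells/well) → 5 h at 37 C/5% CO2 → compounds in DMSO transferred → 40 h incubation at 37 C, luminescence read at 0, 8, 16, 24, 32, 40 h.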
# [4] = qHTS RealTime-Glo MT Cell Viability Assay in HEK293 cells - 32 hour (AID 1224868); also: nearly all actives have a fitted effect of over 50% in size; also: potency is read from the fitted curve at half-maximal effect; as to activity change, negative = cytotoxic: top concentration of the series differs between compounds
# Outline: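 Tox21 10K qHTS, HEK293, 600 cells/well, RealTime-Glo reagent co-dispensed with cells; 5 h preincubation, compound by pintool, 37 C, luminescence at 0–40 h.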
# [5] = A CellTox Green Cytotoxicity Assay to monitor cytotoxicity in HEK293 cells - 0 hour (AID 1224869); also: nearly all actives have a fitted effect of over 50% in size
# Outline: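 Dead-cell fluorescence measured kinetically: asymmetric cyanine dye, HEK293, 600 cells/well, 5 h settle, 23 nL cpd/DMSO, 37 C, reads 0–40 h every 8 h.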
# [6] = qHTS RealTime-Glo MT Cell Viability Assay in HepG2 cells - 40 hour (AID 1224870); also: nearly all actives have a fitted effect of over 50% in size
# Outline: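 HepG2 cells mixed with RealTime-Glo MT reagents (NanoLuc plus cell-permeant prosubstrate) were seeded at 600 cells/well, incubated 5 h at 37 C/5% CO2, then pinned with compounds in DMSO; nonlytic luminescence tracked viability during 40 h treatment.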
# [7] = qHTS assay to identify small molecule agonists of H2AX (AID 1224845; active = well fitted activation curve with a large enough effect in the signal ratio in the repeat runs, not every such curve was filed as active; the % refers to the signal ratio; also: potency is read from the fitted curve at half-maximal effect)
# Outline: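 Wild-type CHO-K1 cells plated overnight, then exposed 3 hr at 37C to compounds at 15 concentrations (0.76% DMSO). Lysed, then HTRF anti-pH2AX(S139)-cryptate/anti-H2AX-d2 detection after 24 hr at room temperature; emissions 665 and 620 nm.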
# [8] = qHTS assay to identify small molecule agonists of H2AX - cell viability counter screen (AID 1224847; calls by dose curve; also: top concentration of the series differs between compounds; nearly all actives have a fitted effect of over 30% in size)
# Outline: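 After overnight plating of 1000 CHO-K1 cells per well, a 15-concentration compound series was applied for 3 hr at 37C. Luminescence from CellTiter-Glo, read following 30 min at room temperature, reflected cell viability.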
# [9] = qHTS assay to identify small molecule antagonists of the estrogen related receptor (ERR) signaling pathway from Tox21 library (AID 1224848); also: nearly all actives have a fitted effect of over 50% in size; also: potency is read from the fitted curve at half-maximal effect
# Outline: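 Tox21 10K compounds in DMSO tested for ERR pathway antagonism in NTP's ERR cell line; 18 h, 37 C exposure; ONE-Glo luminescence.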
# [10] = qHTS assay to identify small molecule agonists of the estrogen related receptor (ERR) signaling pathway from Tox21 library (AID 1224849; calls by dose curve; also: nearly all actives have a fitted effect of over 15% in size); conditions: ERR reporter cell line, ONE-Glo luciferase, 18 h; at 92.4 µM (top of the series) unless noted
# Outline: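 Quantitative HTS in agonist format: NTP ERR cell line, compounds transferred in DMSO after 6 h plating, 18 h incubation at 37 C, ONE-Glo luminescence endpoint.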
structure (smiles),measurement,setting,value
CC(=O)CC(c1ccc(Cl)cc1)c1c(O)c2ccccc2oc1=O (configuration not stated),Potency,[1],inactive
same,outcome,[2],inactive
same,Potency,[3],inactive
same,Potency,[4],inactive
same,Potency,[5],inactive
same,Potency,[6],inactive
CNC(=O)Oc1cccc(C(C)C)c1,Potency,[1],inactive
same,Potency,[7],inactive
same,Potency,[3],inactive
same,Potency,[4],inactive
same,Potency,[5],inactive
same,Potency,[6],inactive
O=[N+]([O-])c1ccc2c3c(cccc13)CC2,Potency,[1],inactive
same,outcome,[2],inactive
same,Potency,[8],inactive
same,Potency,[3],inactive
same,Potency,[4],inactive
same,Potency,[5],inactive
same,Potency,[6],inactive
CCOC(=O)C(c1c(O)c2ccccc2oc1=O)c1c(O)c2ccccc2oc1=O,Potency,[7],inactive
same,Potency,[3],inactive
same,Potency,[4],inactive
same,Potency,[5],inactive
same,Potency,[6],inactive
Cc1ccccc1CO[C@@H]1C[C@@]2(C(C)C)CC[C@]1(C)O2,Potency,[1],inactive
same,outcome,[2],inactive
same,Potency,[3],inactive
same,Potency,[4],inactive
same,Potency,[5],inactive
same,Potency,[6],inactive
COc1cccc2c1cc([N+](=O)[O-])c1c(C(=O)O)cc3c(c12)OCO3,Potency,[1],54.9 µM (active)
same,Potency,[8],inactive
same,Potency,[9],4.86 µM (active)
same,"activity change, positive = activation",[10],-37.1%
same,Potency,[3],inactive
same,Potency,[4],2.45 µM (active)
same,Potency,[5],inactive
same,Potency,[6],inactive
CC(CC(C#N)(c1ccccc1)c1ccccc1)N(C)C (configuration not stated),Potency,[7],inactive
same,outcome,[2],inactive
same,Potency,[8],inactive
same,Potency,[3],inactive
same,Potency,[5],inactive
same,Potency,[6],inactive
N#Cc1ccncc1,Potency,[1],inactive
same,outcome,[2],inactive
same,Potency,[8],inactive
same,Potency,[9],inactive
same,"activity change, positive = activation",[10],5.77%
same,Potency,[3],inactive
same,Potency,[4],inactive
same,Potency,[5],inactive
O=C(N[C@H]1CN2CCC1CC2)c1cc2ccoc2cn1,Potency,[1],inactive
same,Potency,[7],inactive
same,Potency,[3],inactive
same,Potency,[4],inactive
same,Potency,[5],inactive
same,Potency,[6],inactive
CCOc1nc(C(Cl)(Cl)Cl)ns1,Potency,[7],inactive
same,outcome,[2],inactive
same,Potency,[8],inactive
same,"activity change, positive = activation",[10],-11.7%
same,Potency,[3],inactive
same,Potency,[4],inactive
same,Potency,[5],inactive
same,Potency,[6],inactive
CCOC(=O)/C=C(C)/C=C/C[C@@H](C)CCCC(C)C,Potency,[1],inactive
same,Potency,[7],113 µM (active)
same,Potency,[3],inactive
same,Potency,[4],inactive
same,Potency,[5],inactive
same,Potency,[6],inactive
Nc1cc(Cl)ccc1O,Potency,[1],inactive
same,outcome,[2],inactive
same,Potency,[8],inactive
same,Potency,[3],inactive
same,Potency,[4],inactive
same,Potency,[5],inactive
same,Potency,[6],inactive
C=C(C)[C@@H]1CC=C(C=O)CC1,Potency,[1],inactive
same,outcome,[2],inactive
same,Potency,[8],inactive
same,Potency,[9],inactive
same,"activity change, positive = activation",[10],-5.19%
same,Potency,[3],inactive
same,Potency,[4],inactive
same,Potency,[5],inactive
same,Potency,[6],inactive
O=C1OC(CCN2CCCCC2)OC1(c1ccccc1)c1ccccc1 (configuration not stated),Potency,[1],inactive
same,Potency,[8],inactive
same,Potency,[3],inactive
same,Potency,[4],inactive
same,Potency,[5],inactive
same,Potency,[6],inactive
COc1cc(OC)nc(Oc2cccc(Oc3nc(OC)cc(OC)n3)c2C(=O)O)n1,Potency,[1],inactive
same,Potency,[7],inactive
same,Potency,[3],inactive
same,Potency,[4],inactive
same,Potency,[5],inactive
same,Potency,[6],inactive
C(CCOCC1CO1)COCC1CO1 (configuration not stated),Potency,[7],inactive
same,Potency,[8],inactive
same,Potency,[3],inactive
same,Potency,[5],inactive
same,Potency,[6],inactive
CCCCOC(=O)c1ccccc1C(=O)O,Potency,[7],inactive
same,outcome,[2],inactive
same,Potency,[8],inactive
same,Potency,[3],inactive
same,Potency,[4],inactive
same,Potency,[5],inactive
same,Potency,[6],inactive
c1cc[c]([Hg][c]2ccccc2)cc1,Potency,[1],49 µM (active)
same,Potency,[8],inactive
same,Potency,[3],inactive
same,Potency,[4],30.9 µM (active)
same,Potency,[5],inactive
same,Potency,[6],inactive
CCC(C)(C)c1cc(-n2nc3ccccc3n2)c(O)c(C(C)(C)CC)c1,Potency,[7],inactive
same,outcome,[2],inactive
same,Potency,[9],39.2 µM (active)
same,"activity change, positive = activation",[10],-66.5%
same,Potency,[3],inactive
same,Potency,[4],22.2 µM (active)
same,Potency,[5],inactive
same,Potency,[6],inactive
CCN(CC)C(=O)[C@@H]1C=C2c3cccc4[nH]cc(c34)C[C@H]2N(C)C1,Potency,[1],inactive
same,outcome,[2],inactive
same,Potency,[8],inactive
same,"activity change, positive = activation",[10],-24.6% [at 240 µM]
same,Potency,[3],inactive
same,Potency,[5],inactive
same,Potency,[6],inactive
CC(C)(C)OC(=O)c1ncn2c1[C@@H]1CCCN1C(=O)c1c(Br)cccc1-2,Potency,[1],inactive
same,outcome,[2],inactive
same,Potency,[8],inactive
same,Potency,[9],23.7 µM (active)
same,"activity change, positive = activation",[10],-34.2% [at 42.5 µM]
same,Potency,[3],inactive
same,Potency,[4],inactive
same,Potency,[5],inactive
same,Potency,[6],inactive
CCOP(=S)(OCC)SCSc1ccc(Cl)cc1,Potency,[1],inactive
same,outcome,[2],inactive
same,Potency,[3],inactive
same,Potency,[4],inactive
same,Potency,[5],inactive
same,Potency,[6],inactive
CNCC(=O)c1ccc(O)c(O)c1,Potency,[1],inactive
same,outcome,[2],inactive
same,Potency,[3],inactive
same,Potency,[4],inactive
same,Potency,[5],inactive
same,Potency,[6],inactive
O=C1c2ccccc2C(=O)c2ccccc21,"activity change, negative = cytotoxicity",[1],-0.0454% [at 15.8 µM]
same,activation,[2],0.0544% [at 15.8 µM]
same,"activity change, negative = cytotoxicity",[8],8.07% [at 31.6 µM]
same,"activity, negative = inhibition",[9],18.9% [at 19 µM]
same,"activity change, positive = activation",[10],10.5% [at 19 µM]
same,"activity change, negative = cytotoxicity",[3],0.705% [at 15.8 µM]
same,"activity change, negative = cytotoxic",[4],15.3% [at 15.8 µM]
same,cytotoxicity,[5],6.35% [at 15.8 µM]
same,"activity change, negative = cytotoxic",[6],0.48% [at 15.8 µM]
CC(C)CP(=S)(S)CC(C)C,Potency,[7],inactive
same,outcome,[2],inactive
same,Potency,[8],inactive
same,Potency,[3],inactive
same,Potency,[4],inactive
same,Potency,[5],inactive
same,Potency,[6],inactive
CCCCOP(=O)(O)OCCCC,Potency,[1],inactive
same,outcome,[2],inactive
same,Potency,[3],inactive
same,Potency,[4],inactive
same,Potency,[5],inactive
same,Potency,[6],inactive
Cc1ncc(CNC(=O)N(CCCl)N=O)c(N)n1,Potency,[1],inactive
same,Potency,[7],inactive
same,Potency,[3],inactive
same,Potency,[4],inactive
same,Potency,[5],inactive
same,Potency,[6],inactive
